# In the library only some 10% were active in any assay of this set; here they are far more common.
# GPT2 inh – GPT2 alanine aminotransferase inhibition. Q8TD30. Recombinant GPT2, coupled pyruvate oxidase/HRP Amplex Red fluorescence. Potency, µM (series often up to 57.7 µM), for inactives: at the highest dose activity change, negative = inhibition, most hits filed as inhibitors. 100,000 tested, 0.25% active. AID 1671188; note: nearly all actives have a fitted effect of over 60% in size
#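 GPT2 10ng/uL, a-KG 250uM, L-Ala 2mM, HEPES pH7.5 + 0.0001% Tween; 30 min RT. Then Amplex mix (PO/HRP/ThPP), 30 min RT dark, fluorescence. AOA 50uM used as positive control.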
# Luciferase inh – inhibitors of firefly (Photinus pyralis) luciferase | P08659 | purified P. pyralis luciferase, luminescence, biochemical | Potency, µM (highest dose often 115 µM), actives largely listed as inhibitors | 76,000 tested, 2.5% active | AID 1347043; note: nearly all actives have a fitted effect of over 65% in size
#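 Luminescence read by CCD imager after adding enzyme (10nM final) to wells holding compound, titrated in qHTS. Substrates 10uM each D-luciferin and ATP; buffer 50mM Tris acetate pH 7.5, 10mM Mg acetate, Tween-20, BSA.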
# NPR1 antag – human Npr1 receptor antagonism. P16066. 76,000 tested, 1.6% active. HEK293 hNpr1 GloSensor cGMP, ANP-stimulated luminescence. Potency, µM (highest dose often 46.3 µM), for the others: top-dose activity change, negative = inhibition, hits mostly inhibitors; calls by dose curve; note: nearly all actives have a fitted effect of over 60% in size
#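 HEK293 cells stably expressing human Npr1 and cGMP GloSensor pGS-40F, loaded 2 h with 2% GloSensor reagent, given compound 30 min at room temperature. Luminescence read before and 20 min after 0.1 nM hNppA.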
# NIH3T3 tox – kills NIH 3T3 cells. NIH 3T3 viability, CellTiter-Glo ATP luminescence, 48-72 h. 94,000 tested, 4.3% active. AID 1345082. Potency, µM (highest dose often 96.7 µM), for the others: at the top dose activity change, negative = cytotoxicity, hits mostly inhibitors; note: nearly all actives have a fitted effect of over 55% in size
#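 Cytotoxicity is measured as loss of cellular ATP: NIH 3T3 cells (400/well) are exposed to compound for 48 or 72 hr at 37 °C, then CellTiter-Glo luminescence is imaged after 10 min at room temperature.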
# HEK293 tox – HEK 293 cell cytotoxicity; Potency, µM (doses to about 115 µM), for inactives: at the highest dose activity change, negative = cytotoxicity, actives largely listed as inhibitors; 94,000 tested, 6.6% active; HEK 293 viability, ATP luminescence (CellTiter-Glo), 48-72 h; note: nearly all actives have a fitted effect of over 60% in size
#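 HEK 293 cells seeded at 250 cells/well were exposed to compound for 48 or 72 hr at 37 degree Celsius. Viability taken as ATP content by CellTiter-Glo luminescence.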
# Active calls of the source: *; i = inactive; ? = inconclusive; / = not tested or not shown; [ ] = another dose, or the depositor's remark. Unless noted, calls come from the whole dose curve; as a rule, active = well fitted curve in the direction sought with a large enough effect; inconclusive = small, poorly fitted or top-dose-only effect, or another doubt; inactive = no such curve, though single readings can be large; an effect the other way counts as inactive or inconclusive. % is set by controls: 0 for no effect and ±100 for the full control effect; potency is the fitted concentration of half-maximal effect.
SMILES,GPT2 inh,Luciferase inh,NPR1 antag,NIH3T3 tox,HEK293 tox
COc1ccc(C)cc1-c1ccc(COc2ccc3c(cnn3CCC(=O)O)c2)cc1,0.5%[88.5 µM],i,-0.5%[70.6 µM],-16.1%[138 µM],?
CC(C)C[C@@H]1N[C@H](C(=O)NCc2ccccn2)Cc2c[nH]c3cccc1c23,1.1%[88.5 µM],i,-18.3%[70.6 µM],?,28.2µM*
CN1CC[C@H](c2nc3ccccc3[nH]2)C1,4.0%[88.5 µM],i,0.7%[122 µM],?,-3.5%[287 µM]
COc1ccccc1-c1ccc(CN2CCC(NC(=O)c3ccc(Cl)cc3)C2)cc1 (stereo not drawn),/,/,/,14.1µM*,25.1µM*
Cn1ncc2c(C(=O)NCc3cccc(Cl)c3)cc(-c3ccc(Cl)cc3)nc21,i,/,/,-15.8%,-13.1%
N#Cc1ccc(C(=O)N[C@@H]2CN(Cc3ccccc3)C[C@H]2CO)cc1,3.0%,i,2.2%,14.1µM*,?
Cc1cnc(CCNS(=O)(=O)c2cccc(F)c2)n1Cc1ccc(F)cc1,-6.8%,/,/,?,39.8µM*
COc1ccc(CN2CCNc3cnc(OCc4cccnc4)cc3C2)cn1,4.2%[88.5 µM],i,?,-13.2%[138 µM],?
Cc1ccc(Nc2ccnc(N3CCCC3C(=O)NCCc3ccccc3)n2)cc1 (stereo not drawn),-3.8%,/,/,-38.3%,?
COc1ccc(F)cc1-c1cccc(C(=O)NCCNC(=O)c2ccc(F)cc2)c1,-5.2%,/,/,?,35.5µM*
COc1cccc(-c2ccccc2NC(=O)C2CCN(Cc3ccccc3F)CC2)c1,-19.3%,i,?,44.7µM*,?
COc1ccc(CNC(=O)C2CCCCN2Cc2ccc(-c3ccsc3)cc2)cc1OC (stereo not drawn),-11.3%,/,/,?,39.8µM*
O=C(c1ccsc1)N1CCc2c(nc3cc(-c4ccccc4Cl)[nH]n3c2=O)C1,i,35.5µM*,-12.6%,39.8µM*,-11.8%
N#Cc1cccc(CN2CC[C@H](c3nc4ccccc4[nH]3)C2)c1,2.7%[88.5 µM],i,-23.4%[70.6 µM],56.2µM*,50.1µM*
O=C(NCc1ccccc1Cl)C1CCCCN1Cc1ccc(-c2ccsc2)cc1 (stereo not drawn),-10.0%,/,/,28.2µM*,35.5µM*
Cc1cccc(CNC(=O)c2c(C)noc2-c2cccs2)c1,i,i,-7.8%,?,?
Cc1nnc(CN(C)c2ccc(-c3nc(CCCc4ccccc4)no3)cn2)o1,-5.8%,?,?,-8.0%,?
COc1cccc(-c2cc(C(=O)NCc3cccc(C(F)(F)F)c3)c3cnn(C)c3n2)c1,/,/,/,?,25.1µM*
Cc1ccc([S+](=O)([O-])NC2CCN(Cc3cccc(-c4cccs4)c3)CC2)cc1,-10.6%,/,/,11.2µM*,?
CCCN(C)c1nccnc1OC1CCN(C(=O)CC)C1 (stereo not drawn),i,i,3.7%,-19.2%,-5.1%
COc1ccc(CNC(=O)c2c(C)nc3cnccn23)cc1,/,/,/,-19.6%[138 µM],-5.3%[172 µM]
COc1cccc(-n2cc(CN(C)Cc3cn(-c4ccccc4)nn3)cn2)c1,-6.1%,i,-1.5%,?,31.6µM*
CC(C)NC(=O)c1cc(-c2ccc(F)cc2)nc2c1cnn2C,/,/,/,?,79.4µM*
COc1ccc(-c2cc(-c3ccccc3O)cn3cncc23)cc1,-8.8%[88.5 µM],i,-22.9%[70.6 µM],?,100µM*
Cc1cc(Cl)ccc1NC(=O)CCn1ccn2nc3c(c2c1=O)CCCC3,i,i,-0.2%,?,?
O=C(NCc1ccccc1F)c1cc(-c2cc(Cl)cc(Cl)c2)c2nncn2n1,i,/,/,-22.6%,-19.2%
Cn1ncc2c(C(=O)NC3CCOC3)cc(-c3ccccc3C(F)(F)F)nc21 (stereo not drawn),/,/,/,?,-7.4%
